In PubChem BioAssay AID686977 (Southern Research Specialized Biocontainment Screening …, 2013):
Fewer than 10 of roughly 9,400 compounds were called active. Roughly 5% stayed inconclusive and do not appear here. The list is a sample of the results. Entries with a potency or affinity are not part of this list. A number with no mark means an inactive call. How the calls were made is not given here.

Assay: Vibrio cholerae quorum sensing activators, luminescence (AID 686977)
Settings: V. cholerae quorum sensing reporter, 6 h, stronger effect = higher value; dose 50, dose unit µM unless noted
For `CC(C)OC(=O)c1nnc(Cc2ccc(F)cc2)o1`, the luminescence was 0.
For `CC(NC(=O)c1ccccc1Br)c1ccc2c(c1)CCCC2` (stereo not given), the luminescence was 40.
With `Cc1ccc(C(=O)CC(C(=O)O)c2cn(CCC#N)c3ccccc23)cc1` (stereo not given) the luminescence was 40.
`CCC(C)c1ccc(-c2cc(C(=O)OCC(=O)Nc3cc(C)on3)c3ccccc3n2)cc1` (stereo not given) showed a luminescence of 0.
`CCc1cccc(C)c1NC(=O)CN1C(=O)c2ccccc2S1(=O)=O` gave a luminescence of 200.
`N#Cc1nc(-c2cccc3ccccc23)oc1N1CCCCC1` gave a luminescence of 0.
`Cc1ccn2cc(CCNC(=O)C3CCCCC3)nc2c1` showed a luminescence of 0.
With `Cc1c(NC(=O)CSc2nnc3sc4ccccc4n23)c(=O)n(-c2ccccc2)n1C` the luminescence was 40.
In the case of `COC(=O)/C(=C\Nc1ccccc1N)c1ncc(C(F)(F)F)cc1Cl`, the luminescence is reported as 40.
`COc1ccc(C(=O)NC(Cc2ccccc2)c2ccc3c(c2)OCCCO3)cc1` (stereo not given) gave a luminescence of 0.
In the case of `O=C(O)c1ccc(NS(=O)(=O)c2cccc3cccnc23)cc1`, the luminescence is reported as 0.
Molecule `CCCNS(=O)(=O)c1ccc(CCC(=O)N2CCN(c3ccc(OC)cc3)CC2)cc1` has a luminescence of 0.
With `O=C(c1ccco1)N1CCN=C1SCc1ccccc1Cl` the luminescence was 0.
Molecule `Oc1c(C(c2cccs2)N2CCN(c3cccc(Cl)c3)CC2)sc2ncnn12` (stereo not given) has a luminescence of 40.
With `COc1ccc(C(=O)NCCn2cc(SCC(=O)NCc3ccco3)c3ccccc32)cc1` the luminescence was 0.
For `CCn1c(SCC(=O)NCCc2ccccc2)nnc1-c1ccco1`, the luminescence was 0.
In the case of `COc1cc(OC)cc(-c2cc(N)n(S(=O)(=O)Cc3ccccc3)n2)c1`, the luminescence is reported as 40.
Work on `CCC(=O)N=c1sc2c(C)cc(C)cc2n1CC(=O)OC` yielded a luminescence of 0.
`Cc1ccc2[nH]c(=O)c(CN(CCCN(C)C)C(=O)Nc3ccc(Cl)cc3)cc2c1` showed a luminescence of 0.
With `CC(=O)c1sc(NC(=O)c2ccccc2F)nc1C` the luminescence was 80.
For `CC(C)N(Cc1nc(-c2ccccc2)no1)C(=O)c1ccc(Cl)cc1`, the luminescence was 0.
`O=C(O)C1CCC(=O)N(C2CCCCC2)C1c1ccccc1` (stereo not given) gave a luminescence of 0.
In the case of `Cc1ccn(CCSCC(=O)O)n1`, the luminescence is reported as 0.
In the case of `CCc1ccc(-c2cc(C(F)(F)F)n3nc(C(=O)Nc4c(C)nn(Cc5ccccc5C)c4C)cc3n2)s1`, the luminescence is reported as 0.
With `Cc1cccc2cc(CN(Cc3cccs3)Cc3nnnn3Cc3ccccc3)c(=O)[nH]c12` the luminescence was 0.
`CC(=O)c1cccc(N(CC(=O)O)S(C)(=O)=O)c1` gave a luminescence of 40.
Molecule `CCN(CC)CCN1C(=O)C(=O)/C(=C(/O)c2c(C)[nH]c(C(=O)OC)c2C)C1c1cccs1` (stereo not given) has a luminescence of 0.
In the case of `COc1ccc2nc(SCc3nc(N)nc(Nc4ccccc4)n3)[nH]c2c1`, the luminescence is reported as 40.
`CCOc1ccc(N(CC(=O)NC(C)(C)C)C(=O)c2ccco2)cc1` showed a luminescence of 40.
With `CCOC(=O)c1c(C)c(C(=O)NCC2CCCO2)c(C)n1CC` (stereo not given) the luminescence was 0.
With `O=C(NCCC1=CCCCC1)c1ccc(F)c(S(=O)(=O)N2CCOCC2)c1` the luminescence was 0.
`BrC(=C\c1ccccc1)/C=N/N1CCN(Cc2ccccc2)CC1` showed a luminescence of 0.
Molecule `COC(=O)c1c(C)[nH]c(C)c1-c1ccccc1Cl` has a luminescence of 0.
Work on `CCOC(=O)C(=CNc1cc(C)nn1-c1ccc(C)cc1)C(=O)OCC` yielded a luminescence of 40.
`CCc1nc(SCC(N)=O)c2c(=O)n(C)c(=O)n(C)c2n1` showed a luminescence of 40.
`COC(=O)c1ccc(Oc2ccc(C(C)(C)C)cc2)c([N+](=O)[O-])c1` gave a luminescence of 0.
Molecule `Cc1ccc(C(=O)c2ccc([N+](=O)[O-])cc2)cc1C` has a luminescence of 40.
Work on `COC(=O)c1c(NC(=O)C2CC2)sc2c1CCCC2` yielded a luminescence of 40.
With `CS(=O)(=O)N(CC(=O)NCCC1=CCCCC1)C1CCCCC1` the luminescence was 40.
With `O=C(CSc1nnc(C2CC2)n1Cc1ccccc1)c1cc2ccccc2o1` the luminescence was 80.
With `COc1ccc(NC(=O)CSc2nc(O)cc(=O)n2C)cc1` the luminescence was 0.
Molecule `COc1cc(NC(=O)Cn2nc(C(F)(F)F)c3c2CCCC3)cc(OC)c1OC` has a luminescence of 280.
With `CCOCCCN(Cc1ccco1)C(=O)c1cc2c(=O)[nH]c3ccc(C)cc3c2s1` the luminescence was 0.
`COc1cccc(-c2nc(CS(=O)CC(=O)NCc3ccccc3Cl)c(C)o2)c1` (stereo not given) gave a luminescence of 0.
Molecule `COC(=O)c1ccccc1NC(=O)C1CC(=O)N(c2ccccc2)C1` (stereo not given) has a luminescence of 0.
`CCOC(=O)Cc1csc(-n2sc3ccccc3c2=O)n1` showed a luminescence of 0.
Work on `O=C(NC1CCCc2ccccc21)C1CCN(C(=O)c2sccc2-n2cccc2)CC1` (stereo not given) yielded a luminescence of 40.
`COC(=O)[C@H](C)NC(=O)Nc1cccc(C)c1` showed a luminescence of 0.
Work on `CNC(=O)NC(=O)CSc1ncc(C(F)(F)F)cc1Cl` yielded a luminescence of 0.
For `N#Cc1ccccc1OCC(=O)NC(N)=O`, the luminescence was 0.
For `Cc1cc(NS(=O)(=O)c2ccc(NC(=O)C(C(C)C)N3C(=O)c4ccccc4C3=O)cc2)nc(C)n1` (stereo not given), the luminescence was 0.
In the case of `CCOC(=O)COc1cccc2c(=O)n(CC(=O)N3CCc4ccccc43)ccc12`, the luminescence is reported as 0.
Molecule `Cn1c(=O)c2c(nc(N3CCCCCC3)n2CCSc2nc3ccccc3o2)n(C)c1=O` has a luminescence of 0.
`O=C(Nc1ccc(Br)cc1F)C1CCCN(S(=O)(=O)c2cnc[nH]2)C1` (stereo not given) gave a luminescence of 0.
Work on `O=C(Nc1nccs1)c1nc(-c2ccccc2)n(-c2ccccc2)n1` yielded a luminescence of 280.
Work on `Cc1csc2nc(CNC(=O)C3CC=CCC3C(=O)O)cn12` (stereo not given) yielded a luminescence of 0.
For `COC(=O)c1ccccc1NC(=O)Nc1nnc(N2CCC(C)CC2)s1`, the luminescence was 0.
With `CC(=O)Nc1nnc(-c2ccc(Cl)s2)o1` the luminescence was 0.
For `CCOC(=O)N1CCN(C(=O)C2CCCN(S(=O)(=O)c3cccnc3)C2)CC1` (stereo not given), the luminescence was 0.
In the case of `Cc1cccc(C)c1NC(=O)c1sccc1SCc1cccc(C(F)(F)F)c1`, the luminescence is reported as 40.
Work on `O=C(CCc1ccccc1)Nc1ccc(F)cc1F` yielded a luminescence of 40.
For `COC(=O)c1cc(COc2ccc3c4c(c(=O)oc3c2)CCCC4)c(C)o1`, the luminescence was 0.
In the case of `COc1ccc(OC)c(NC(=O)c2cn(C)c(=O)c3cc(OC)c(OC)cc23)c1`, the luminescence is reported as 0.
`CC1(C)CC(=O)c2cc(OCC(=O)N3CCOCC3)ccc2O1` showed a luminescence of 40.
Molecule `CC(C)C(NC(=O)c1cccs1)c1nnc(SCC(=O)Nc2nccs2)n1C` (stereo not given) has a luminescence of 40.
In the case of `COC(=O)c1nn(-c2ccccc2)c(Cl)c1/C=N/OCc1ccc(Cl)cc1Cl`, the luminescence is reported as 40.
For `CC(C)CC(=O)Nc1ccc(S(=O)(=O)NCc2ccco2)cc1`, the luminescence was 0.
`CCOC(=O)C(C)Sc1nnc(Cc2cc(=O)[nH]c(=O)[nH]2)n1-c1ccc(OCC)cc1` (stereo not given) gave a luminescence of 0.
In the case of `CC1CCCCC1NC(=O)c1ccc(CNc2c(N3CCCC3)c(=O)c2=O)cc1` (stereo not given), the luminescence is reported as 0.
With `Cc1cnc(C(=O)Nc2cccc3cccnc23)cn1` the luminescence was 40.
`CN1CCN(c2cc3c(c4c2[nH]c2ccccc24)C(=O)CC(C)(C)C3)CC1` showed a luminescence of 40.
`Cc1cc(C(=O)CSc2nnc(-c3ccc(F)cc3)o2)c(C)n1CC1CCCO1` (stereo not given) gave a luminescence of 0.
Molecule `CCOC(=O)/C(C#N)=C\c1ccc(N2CCN(C)CC2)cc1` has a luminescence of 0.
For `CCOC(=O)C1CCN(C(=O)C2CCN(S(=O)(=O)c3cccc4cccnc34)CC2)CC1`, the luminescence was 0.
Molecule `Cc1n[nH]c(=S)c2nn(-c3ccccc3F)c(C)c12` has a luminescence of 0.
In the case of `Cn1c(C(=O)N2CCN(Cc3ccc4c(c3)OCO4)CC2)cc2c(=O)n(C)c3ccccc3c21`, the luminescence is reported as 0.
`CCC(Cc1ccccc1)NC(=O)CN1C(=O)CSc2ncccc21` (stereo not given) showed a luminescence of 0.
`OCCN1CCN(c2ncnc3ccc(Br)cc23)CC1` showed a luminescence of 200.
In the case of `CC1=CC(C)(C)N(S(=O)(=O)c2ccc(F)cc2)c2ccccc21`, the luminescence is reported as 0.
`COc1ccc(C(=O)Nc2cc3c(cc2C#N)OCO3)cc1S(=O)(=O)NCc1ccco1` gave a luminescence of 0.
For `CCOC(=O)c1c(C)nc2ccccc2c1C`, the luminescence was 40.
Work on `CCc1nn(CC(=O)NCCCN2CCc3ccccc3C2)c(=O)c2cc3sccc3n12` yielded a luminescence of 0.
Molecule `COc1ccc(-n2nnnc2SCC#CCO)cc1` has a luminescence of 0.
Work on `Cc1nnc(SCC(=O)NCc2ccco2)n1Cc1ccccc1` yielded a luminescence of 0.
Work on `CC(C)OC(=O)CSc1nnc(-c2ccccc2)n1N` yielded a luminescence of 40.
With `O=c1c2ccccc2nnn1CSc1nnc(-c2cccnc2)n1-c1ccccc1F` the luminescence was 0.
Molecule `O=[N+]([O-])c1cc(-c2cnc3ccccc3n2)ccc1Oc1ccc(F)cc1` has a luminescence of 40.
For `Cc1ccc(CN(C)C(=O)C2CCCN2C(=O)c2cccs2)o1` (stereo not given), the luminescence was 320.
For `CCn1cc(S(=O)(=O)CC(=O)Nc2cc(C)on2)c2ccccc21`, the luminescence was 0.
`CCCCN(C(=O)c1cnc2n(c1=O)CCS2)c1ccccc1` gave a luminescence of 0.
In the case of `CCc1nc2c(cnn2-c2ccc(F)cc2)c(=O)n1-c1ccc(N2CCC(C)CC2)cc1`, the luminescence is reported as 0.
`O=C(NCC(c1cccnc1)N1CCN(c2ccccc2F)CC1)c1ccco1` (stereo not given) showed a luminescence of 0.
With `CCC(C)NC(=O)CS(=O)Cc1nc(-c2cccc(OC)c2)oc1C` (stereo not given) the luminescence was 40.
For `Cc1ccc(-c2nnc(SCc3nc(N)nc(Nc4ccccc4C)n3)n2N)cc1`, the luminescence was 0.
In the case of `O=C(NCc1ccco1)c1nnc(Cc2ccc(Cl)cc2)o1`, the luminescence is reported as 0.
Molecule `CCOC(=O)C1=C(c2ccccc2)O/C(=C(\C(=O)OC)C(F)(F)F)S1` has a luminescence of 40.
For `COc1ccc(C2N(C(=O)CN3CCOCC3)CCN2S(=O)(=O)c2ccccc2)cc1` (stereo not given), the luminescence was 0.
Work on `Cc1cccc(N2CCN(C(=O)CN3CCOc4ccccc43)CC2C)c1` (stereo not given) yielded a luminescence of 0.
`Cc1onc(-c2ccccc2Cl)c1C(=O)Nc1cccc(-c2nc3ncccn3c2C)c1` gave a luminescence of 40.
For `CC(=O)CC(c1ccccc1)S(=O)(=O)c1ccc(C)cc1` (stereo not given), the luminescence was 40.
